Experimental data reported in PubChem BioAssay (NCI).
Compounds without any hit were thinned out: in the full panel of roughly 79,000, 15% have a hit. Unmarked numbers belong to inactive results. Active and inactive are the calls of the source. Cut-off read from the data, not from the text of the source: active = growth inhibition above about 70%; inactive = the rest.

Legend:
[1] = NCI Yeast Anticancer Drug Screen. Data for the rad50 strain (AID 155);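 note: 0% = growth of vehicle-only cultures of the same strain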; conditions: S. cerevisiae rad50 strain growth inhibition, active compounds read high
Method in brief: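 Inhibition values express reduced yeast growth in compound-treated cultures relative to vehicle-treated controls.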

[2] = NCI Yeast Anticancer Drug Screen. Data for the mec2-1 strain (AID 157); conditions: S. cerevisiae mec2-1 strain, active compounds read high
Method in brief: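 Readout is yeast growth inhibition, normalised to vehicle-treated controls, in the mec2-1 strain exposed to compound.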

[3] = NCI Yeast Anticancer Drug Screen. Data for the sgs1 mgt1 strain (AID 161);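 note: 0% = growth of cultures given vehicle only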; conditions: S. cerevisiae sgs1 mgt1 strain, active compounds read high
Method in brief: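 Percent growth inhibition was derived by comparing compound-exposed mutant yeast with vehicle-exposed cultures. The strain carries alterations in DNA damage repair.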

[4] = NCI Yeast Anticancer Drug Screen. Data for the cln2 rad14 strain (AID 165);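 note: 0% = growth equal to vehicle treated cultures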; conditions: S. cerevisiae cln2 rad14 strain, active compounds read high
Method in brief: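 Relative to vehicle controls, growth inhibition of compound-treated cln2 rad14 yeast was recorded.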

[5] = NCI Yeast Anticancer Drug Screen. Data for the bub3 strain (AID 167); conditions: S. cerevisiae bub3 mutant strain, active compounds read high
Method in brief: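 Steps: expose the mutant yeast strain to compound; grow alongside vehicle-treated cultures; measure growth; express inhibition against the vehicle cultures.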

[6] = NCI Yeast Anticancer Drug Screen. Data for the mlh1 rad18 strain (AID 175); conditions: S. cerevisiae mlh1 rad18 strain growth inhibition, active compounds read high
Method in brief: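 Test agents were incubated with a yeast strain of defined genotype (DNA damage repair defect). Inhibition of growth was derived by comparison with vehicle-exposed cultures.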

[7] = at 5.0 µM (retest, dose inferred, filed as 0.5)
[8] = at 50.0 µM (retest, dose inferred, filed as 5.0)

Structure (SMILES) | growth inhibition [1, 7] | growth inhibition [1, 8] | growth inhibition ([1]; at 50.0 µM) | growth inhibition [2, 7] | growth inhibition [2, 8] | growth inhibition ([2]; at 50.0 µM) | growth inhibition [3, 7] | growth inhibition [3, 8] | growth inhibition ([3]; at 50.0 µM) | growth inhibition [4, 7] | growth inhibition [4, 8] | growth inhibition ([4]; at 50.0 µM) | growth inhibition [5, 7] | growth inhibition [5, 8] | growth inhibition ([5]; at 50.0 µM) | growth inhibition [6, 7] | growth inhibition [6, 8] | growth inhibition ([6]; at 50.0 µM)
O=c1c2cc3ccccc3cc2c(=O)n2n1CC=CC2 | 8% | 39% | 74.2% (active) | -1% | 6% | 15.9% | 9% | 18% | 22% | 4% | 10% | 26.8% | 2% | -1% | -0.8% | 25% | 46% | 10.8%
c1ccc2c(c1)CCN2CCc1c[nH]c2ccccc12 | 0% | 12% | 89.6% (active) | -5% | -12% | 91.8% (active) | -10% | 3% | 89.8% (active) | 23% | 31% | 89.8% (active) | -26% | 43% | 89.3% (active) | -14% | 21% | 88.5% (active)
O=C1CCCC1C(=O)OC1CCCC1 (configuration not stated) | 42% | 13% | -7.55% | 13% | 4% | -15% | 7% | 2% | -18.6% | 14% | 3% | 48.5% | 24% | 0% | -19.3% | 14% | 0% | -11.4%
O=C(C[n+]1ccccc1)c1ccc2ccc3ccc(Cl)cc3c2c1 | 4% | 67% | 59.1% | 0% | 26% | 32% | 3% | 56% | 35.5% | 2% | 39% | -90.4% | -2% | 46% | 2.15% | 29% | 82% (active) | 72.5% (active)
CCOC(=O)c1c(N)c(=O)n2c3c(cccc13)CC2 | 0% | 92% (active) | 96.9% (active) | -2% | 98% (active) | 97.5% (active) | 0% | 99% (active) | 97.7% (active) | 7% | 59% | 98.7% (active) | -1% | 79% (active) | 96.8% (active) | 21% | 98% (active) | 98.6% (active)
COC(=O)c1c(/C(=N/Nc2ccc([N+](=O)[O-])cc2)[N+](=O)[O-])ssc1=N | 14% | 37% | 21.1% | 0% | 44% | 24.9% | 13% | 60% | 27.6% | 6% | 23% | 27.9% | 6% | 40% | 24.9% | 15% | 54% | 70.9% (active)
COc1ccc(C(=O)C(c2ccc(OC)cc2)C2(O)C(=O)Nc3c(C)cc(Cl)cc32)cc1 (configuration not stated) | 21% | 21% | -25.1% | -15% | -15% | 89% (active) | -9% | -9% | 87.8% (active) | 3% | 3% | 69.7% | -3% | -3% | 89.8% (active) | -2% | -2% | 38.7%
C[Si](C)(C)CC(c1ccccc1)C(O)c1ccccc1 (configuration not stated) | -7% | 96% (active) | 98.5% (active) | -4% | 98% (active) | 97.8% (active) | -3% | 98% (active) | 98% (active) | 0% | 97% (active) | 93.9% (active) | 0% | 98% (active) | 98.7% (active) | 1% | 98% (active) | 98.8% (active)
NC(=O)C1CCN(N=Nc2c(-c3ccccc3)n[nH]c2-c2ccccc2)CC1 | 79% (active) | 99% (active) | 99.4% (active) | 99% (active) | 100% (active) | 99.5% (active) | 99% (active) | 100% (active) | 99.5% (active) | 99% (active) | 99% (active) | 99.3% (active) | 99% (active) | 99% (active) | 99.5% (active) | 99% (active) | 99% (active) | 99.2% (active)
COc1cc(CNC(=O)CCCCCCCC/C=C/Br)ccc1O | -32% | 93% (active) | 84.7% (active) | -7% | 96% (active) | 85.8% (active) | -2% | 92% (active) | 90.5% (active) | -4% | 94% (active) | 85% (active) | -4% | 95% (active) | 87.6% (active) | -16% | 92% (active) | 87.5% (active)
CC1(C)OC2C(COC(c3ccccc3)(c3ccccc3)c3ccccc3)OC(n3cnc4c(N)ncnc43)C2O1 (configuration not stated) | -1% | 80% (active) | 64.9% | 19% | 99% (active) | 56.8% | 11% | 92% (active) | 18.6% | -4% | 89% (active) | 72.5% (active) | -2% | 92% (active) | 48.2% | 32% | 95% (active) | 58.5%
Cc1cc(N=Nc2ccncc2C)ccc1N | -69% | 98% (active) | 92.5% (active) | -50% | 87% (active) | 52.5% | -34% | 98% (active) | 75.6% (active) | -45% | 92% (active) | 48.9% | -40% | 98% (active) | 89% (active) | -72% | 96% (active) | 66.7%
FC(F)(F)c1ccc(-c2ccc(OCCN3CCCC3)cc2)cc1 | 30% | 50% | 98.6% (active) | 13% | 50% | 99.5% (active) | 25% | 88% (active) | 99.4% (active) | 28% | 40% | 99.1% (active) | 26% | 62% | 99.4% (active) | 29% | 68% | 99.3% (active)
Cc1cc(O)cc(C)c1[N+](=O)[O-] | 5% | 25% | 55% | 0% | 24% | 49.8% | -6% | 41% | 79.6% (active) | -1% | 20% | 23.6% | -1% | 36% | 29.3% | 4% | 41% | 63.5%
COc1ccc2sc3c(C)ccc(NCC4CCCN5CCCCC45)c3c(=O)c2c1 (configuration not stated) | 42% | 81% (active) | 97.2% (active) | 12% | 88% (active) | 99.6% (active) | 32% | 76% (active) | 99.3% (active) | 16% | 85% (active) | 99.2% (active) | 21% | 92% (active) | 99.5% (active) | 27% | 81% (active) | 99.4% (active)
COC(=O)c1ccc(SCC(=O)c2ccc([N+](=O)[O-])o2)cc1 | 4% | 90% (active) | 97% (active) | 4% | 98% (active) | 98% (active) | 5% | 81% (active) | 79.3% (active) | -4% | 96% (active) | 95.3% (active) | -5% | 46% | 60.4% | 2% | 79% (active) | 98.5% (active)
Cc1cc(N)cc(C)c1-c1c(N)cc(Br)cc1Br | -1% | -10% | 98.1% (active) | -3% | -6% | 97.5% (active) | -4% | -9% | 98.3% (active) | 1% | -10% | 96.6% (active) | -7% | -13% | 98.1% (active) | -2% | -9% | 97.9% (active)
OC(C/C=N/Nc1ccccc1)(C(F)(F)Cl)C(F)(F)Cl | -13% | 97% (active) | 89.2% (active) | -11% | 99% (active) | 90.9% (active) | -10% | 98% (active) | 91.7% (active) | 2% | 98% (active) | 89.5% (active) | 5% | 98% (active) | 91.8% (active) | -18% | 98% (active) | 89.6% (active)
CN(C)CCCC1(c2ccccc2)SC(C)(C)c2ccc(Cl)cc21 (configuration not stated) | -36% | 28% | 15.3% | -4% | 7% | 28.9% | 0% | 39% | 44.2% | 0% | 0% | -9.75% | -2% | 11% | 19.3% | 11% | 56% | 66%
